Test results reported in the supplement of paper PMC9694430.

How the values were obtained:
Experiment in all cases: thermal shift delta Tm vs DMSO control; higher = stronger stabilization (binding)
Settings in all cases: 12.5 µM; protein concentration 2 µM
[1] = compound: C/C(O)=C(\C#N)C(=O)Nc1cc(Br)ccc1Br
Procedure, shortened: (§1)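 Thermal shift values come from differential scanning fluorimetry on purified rice kinase domains made in E. coli, with melting temperatures obtained from Boltzmann fits. Samples of 19.5 μl held 2 μM kinase, 100 mM potassium phosphate pH 7.5, 150 mM NaCl, 10% glycerol, 5 × SYPRO Orange and compound in DMSO, and were heated from 25°C to 95°C at 0.05°C/s. Each shift is a triplicate mean relative to the DMSO-only protein sample.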

[2] = compound: CC(C)(C)c1cc(C=C(C#N)C#N)cc(Br)c1O
Procedure, shortened: as §1

[3] = compound: CC(C)(C)c1cc(C=C(C#N)C#N)cc(C(C)(C)C)c1O [Tyrphostin 9]
Procedure, shortened: as §1

[4] = compound: CCN1CCN(C(=O)Cc2ccc(Nc3ncc(F)c(Nc4ccc(C(=O)Nc5ccccc5Cl)cc4)n3)cc2)CC1 [Aurora A Inhibitor I]
Procedure, shortened: as §1

[5] = compound: COc1cc([C@@H]2c3cc4c(cc3[C@H](O)[C@H]3COC(=O)[C@@H]23)OCO4)cc(OC)c1OC [Picropodophyllin (PPP)]
Procedure, shortened: as §1

[6] = compound: COc1ccc(C[C@H]2NC[C@H](O)[C@H]2OC(C)=O)cc1 [Anisomycin]
Procedure, shortened: as §1

[7] = compound: COc1ccc(N(C(=O)Oc2c(C)cccc2C)c2ccnc(Nc3ccc(N4CCN(C)CC4)cc3)n2)c(OC)c1
Procedure, shortened: as §1

[8] = compound: COc1ccc2c(c1)/C(=C/c1cnc[nH]1)C(=O)N2
Procedure, shortened: as §1

[9] = compound: Cc1ccccc1-n1c(Cn2ncc3c(N)ncnc32)nc2cccc(C)c2c1=O
Procedure, shortened: as §1

[10] = compound: O=c1[nH]c2ccc(Cl)cc2c(N[C@@H]2CN3CCC2CC3)c1-c1nc2ccccc2[nH]1
Procedure, shortened: as §1

[11] = compound: Cn1cc(C2=C(c3cn(C4CCN(Cc5ccccn5)CC4)c4ccccc34)C(=O)NC2=O)c2ccccc21
Procedure, shortened: as §1
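Further: purified Escherichia coli-expressed rice kinase domain construct.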

Sequence of LOC_OS01G52050-cb004 (as listed by the source): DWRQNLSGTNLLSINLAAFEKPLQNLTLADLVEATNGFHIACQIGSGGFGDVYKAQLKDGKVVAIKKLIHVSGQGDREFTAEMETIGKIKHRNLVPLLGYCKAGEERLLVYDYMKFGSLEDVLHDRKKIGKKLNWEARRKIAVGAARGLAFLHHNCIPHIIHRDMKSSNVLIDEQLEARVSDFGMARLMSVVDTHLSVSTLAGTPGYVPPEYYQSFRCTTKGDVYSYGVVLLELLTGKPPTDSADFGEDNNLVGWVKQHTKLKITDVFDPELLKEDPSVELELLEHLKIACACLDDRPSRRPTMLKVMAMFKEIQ
Sequence of LOC_OS06G16330-cb003 (as listed by the source): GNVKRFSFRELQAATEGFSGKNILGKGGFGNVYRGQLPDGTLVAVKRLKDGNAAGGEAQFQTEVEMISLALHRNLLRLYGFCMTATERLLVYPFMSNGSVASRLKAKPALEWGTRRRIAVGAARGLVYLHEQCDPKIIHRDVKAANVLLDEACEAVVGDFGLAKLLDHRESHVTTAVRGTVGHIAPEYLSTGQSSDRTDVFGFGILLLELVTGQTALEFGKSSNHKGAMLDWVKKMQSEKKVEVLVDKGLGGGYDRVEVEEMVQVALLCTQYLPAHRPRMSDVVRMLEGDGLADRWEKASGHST
Sequence of LOC_OS06G22820-cb001 (as listed by the source): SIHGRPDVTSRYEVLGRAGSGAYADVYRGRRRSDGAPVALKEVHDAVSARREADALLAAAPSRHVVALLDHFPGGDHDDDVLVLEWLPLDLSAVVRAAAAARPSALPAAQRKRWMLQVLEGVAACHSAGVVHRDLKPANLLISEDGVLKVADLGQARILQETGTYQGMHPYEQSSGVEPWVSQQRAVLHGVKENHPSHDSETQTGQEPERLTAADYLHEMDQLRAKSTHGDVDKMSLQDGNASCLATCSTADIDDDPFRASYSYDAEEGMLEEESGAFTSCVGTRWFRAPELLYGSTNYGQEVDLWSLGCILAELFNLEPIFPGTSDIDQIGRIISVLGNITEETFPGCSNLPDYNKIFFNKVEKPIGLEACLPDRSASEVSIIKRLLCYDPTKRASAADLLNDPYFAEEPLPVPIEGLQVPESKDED
Sequence of LOC_OS04G41100-cb001 (as listed by the source): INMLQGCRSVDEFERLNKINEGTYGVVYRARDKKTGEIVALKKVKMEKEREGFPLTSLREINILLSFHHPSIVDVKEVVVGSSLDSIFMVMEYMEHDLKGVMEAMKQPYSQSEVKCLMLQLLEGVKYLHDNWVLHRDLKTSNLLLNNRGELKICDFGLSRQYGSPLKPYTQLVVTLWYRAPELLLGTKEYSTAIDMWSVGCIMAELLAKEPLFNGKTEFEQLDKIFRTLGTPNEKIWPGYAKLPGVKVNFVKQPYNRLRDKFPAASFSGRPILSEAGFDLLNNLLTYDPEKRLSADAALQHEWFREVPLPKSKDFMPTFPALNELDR

Target	thermal shift delta Tm [1] [°C]	thermal shift delta Tm [2] [°C]	thermal shift delta Tm [3] [°C]	thermal shift delta Tm [4] [°C]	thermal shift delta Tm [5] [°C]	thermal shift delta Tm [6] [°C]	thermal shift delta Tm [7] [°C]	thermal shift delta Tm [8] [°C]	thermal shift delta Tm [9] [°C]	thermal shift delta Tm [10] [°C]	thermal shift delta Tm [11] [°C]
LOC_OS01G48390-cb002	0.77	0.72	2.01	4.11	0.19	0.33	-0.27	1.32	0.11	1.21	–
LOC_OS02G14120-cb001	0.47	0.92	3.24	8.23	0.5	0.58	0.02	4.75	-0.47	7.91	–
LOC_OS02G17970-cb001	1.08	2.06	3.2	0.33	0.61	0.2	0.79	0.72	-0.06	0.93	–
LOC_OS01G10900-cb004	1.47	-0.04	3.61	0.91	0.63	0.16	0.15	1.02	0.1	0.03	–
LOC_OS01G51400-cb002	0.56	0.64	1.62	-0.05	-0.01	0.24	0.03	0.84	0.24	0.3	–
LOC_OS06G16330-cb003	1.18	2.32	0.83	8.9	0.19	-0.28	-0.04	5.39	-0.12	6.83	–
LOC_OS06G22820-cb001	0.73	1.01	1.56	-0.07	0.27	0.57	0.55	0.55	0.41	0.64	1
LOC_OS07G07230-cb001	0.39	1.24	0.49	0.3	0.63	0.94	0.5	-0.03	0.41	0.14	0.68
LOC_OS01G57100-cb003	1.78	-0.11	6.29	1.79	0.44	1.09	1.54	1.34	0.63	3.28	–
LOC_OS07G06570-cb004	0.21	0.05	2.9	0.63	1.02	1	1.01	0.08	1.12	0.51	–
LOC_OS02G08530-cb003	1.36	1.36	2.26	2.48	0.6	1.28	0.72	2.97	0.37	5.48	0.99
LOC_OS01G60330-cb001	1.6	1.56	4.55	12.3	0.72	0.77	1.23	4.72	-0.01	10.8	–
LOC_OS03G12390-cb001	1.3	0.42	0.25	5.37	-0.2	-0.29	0.45	4.35	-0.25	4.7	0.52
LOC_OS03G50810-cb003	0.73	0.71	0.82	3.94	0.16	0.59	0.9	3.03	0.23	5.29	1.38
LOC_OS01G70970-cb002	0.43	0.94	2.45	4.68	0.24	0.31	0.31	4.78	-0.01	5.08	–
LOC_OS03G50450-cb001	1.25	0.89	1.36	6.04	0.03	0.61	0.76	1.49	0.18	2.51	0.07
LOC_OS01G52050-cb004	0.91	2.42	3.34	1.73	-0.26	0.12	-0.12	4.67	-0.06	9.73	–
LOC_OS05G16824-cb004	2.14	-1.4	-0.97	7.48	-3.09	-4.31	1.29	8.5	-1.77	15.4	2.01
LOC_OS02G54510-cb004	0.42	0.85	0.47	1.31	0.14	0.56	0.56	0.44	0.08	1.44	0.65
LOC_OS05G07850-cb002	1.58	4.65	0.08	12.2	-0.91	0.21	7.34	8.01	-0.57	8.76	2.26

Target	thermal shift delta Tm [1] [°C]	thermal shift delta Tm [2] [°C]	thermal shift delta Tm [3] [°C]	thermal shift delta Tm [4] [°C]	thermal shift delta Tm [5] [°C]	thermal shift delta Tm [6] [°C]	thermal shift delta Tm [7] [°C]	thermal shift delta Tm [8] [°C]	thermal shift delta Tm [9] [°C]	thermal shift delta Tm [10] [°C]	thermal shift delta Tm [11] [°C]
LOC_OS01G02750-cb003	1.62	1.02	6.7	0.26	0.88	0.6	0.82	2.97	0.47	4.52	-0.47
LOC_OS05G43570-cb004	0.83	0.83	1.46	1.76	-0.21	0.46	0.38	0.79	0.31	1.44	1
LOC_OS04G35114-cb001	1.21	0.3	0.89	3.75	0.21	0.57	1.64	6.97	0.13	5.95	1.31
LOC_OS01G13800-cb001	0.83	2.05	1.92	0.32	-0.49	0.17	0.12	0.49	0.06	-0.04	–
LOC_OS03G04050-cb001	0.96	0.99	0.99	0.02	0.1	0.72	0.67	0.53	0.27	0.52	0.69
LOC_OS01G14860-cb001	1.32	1.24	3.15	3.95	0.29	-0.05	0.07	5.78	-0.1	7.87	–
LOC_OS05G28520-cb001	1.13	0.45	1.67	0.67	0.07	0.12	0.27	0.94	-0.36	0.32	3.85
LOC_OS01G63280-cb003	0.5	0.9	2.28	0.22	-0.03	0.15	0.38	4.22	-0.3	0.81	–
LOC_OS04G57630-cb004	0.3	0.11	-0.37	4.13	0.26	0.15	0.3	1.58	-0.13	1.43	-0.06
LOC_OS02G07810-cb001	1.72	2.07	2.29	0.45	0.15	0.03	0.73	0.97	0.6	1.44	–
LOC_OS02G45750-cb003	1.66	-0.03	0.99	3.48	0.36	1.18	2.08	7.07	-0.14	11.3	0.32
LOC_OS01G60700-cb002	1.75	1.51	4.79	0.71	0.4	0.15	1.33	0.77	0.02	1.41	3.52
LOC_OS01G67340-cb003	1.03	0.32	-0.32	0.7	0.12	0.35	0.5	4.84	-0.48	2.48	0
LOC_OS01G21960-cb002	1.38	1.5	4.31	2.25	0.41	0.52	0.61	1.85	0.03	3.76	–
LOC_OS01G39600-cb002	0.11	3.42	–	3.74	-0.4	-0.07	-0.58	2.01	0.35	6.61	–
LOC_OS01G01410-cb001	0.85	0.56	3.01	2.6	-0.11	0.63	0.04	2.18	0.73	3.66	–
LOC_OS04G41100-cb001	0.64	0.96	1.09	1.62	0.3	0.43	0.13	3.1	0.39	2.42	1.42
LOC_OS03G27990-cb004	0.81	0.8	0.88	1.5	0.02	0.47	0.54	1.69	-0.07	3.66	0.11
LOC_OS05G30820-cb001	0.57	1.27	0.84	1.39	0.41	0.89	0.33	0.99	0.5	0.98	0.82
